This excerpt belongs to a sample that is enriched for hits.
CBX7 AlphaScr: inhibitors of human CBX7 binding to H3K27me3 peptide; AID 1224903; normalised signal (fraction of DMSO) (no concentration beside the values); AlphaScreen His6-CBX7 / biotin-H3K27me3 peptide binding; active compounds read low; 66,000 compounds, 1.1% hits; O95931; in the data active = normalised signal below about 0.5
Target sequence (O95931 whole entry, looked up): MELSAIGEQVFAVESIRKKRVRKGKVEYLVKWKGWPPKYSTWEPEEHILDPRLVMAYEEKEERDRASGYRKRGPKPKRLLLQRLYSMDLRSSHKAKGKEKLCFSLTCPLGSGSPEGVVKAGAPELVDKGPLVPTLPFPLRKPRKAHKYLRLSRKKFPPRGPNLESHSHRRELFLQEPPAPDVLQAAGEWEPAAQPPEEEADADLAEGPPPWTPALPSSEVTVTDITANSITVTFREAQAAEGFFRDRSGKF
Numbers without * were called inactive; ! = a repeat was not active.

`CCc1nnc(NC(=O)c2ccc(S(=O)(=O)N3CC(C)CC(C)C3)cc2)o1` (stereo unspecified) gave CBX7 AlphaScr 0.7.
O=C(CS(=O)(=O)c1nc(-c2ccc3c(c2)OCO3)cn1-c1ccccc1)Nc1ccc(Cl)cc1 was read as CBX7 AlphaScr 0.88.
Screening Cc1ccn2cc(-c3ccc(S(=O)(=O)N4CCCCCC4)cc3)nc2c1 returned CBX7 AlphaScr 1.1.
Screening COC(=O)c1c[nH]n2c(NC3CCCCC3)c(-c3cccs3)nc12 returned CBX7 AlphaScr 0.52.
Screening Nc1c2c(nc3ccccc13)N(c1ccc(Cl)c(Cl)c1)CC2 returned CBX7 AlphaScr 1.
Screening CCN(c1cccc(C(F)(F)F)c1)S(=O)(=O)c1ccc2c(c1)CCN2C(=O)C1CCC1 returned CBX7 AlphaScr 1.1.
Screening COc1ccc(-c2c(-c3ccc(OC)cc3O)n[nH]c2C)cc1 returned CBX7 AlphaScr 0.66.
`Cc1csc(NC(=O)CCCC2=NS(=O)(=O)c3ccccc3N2)n1` gave CBX7 AlphaScr 0.95.
`Cc1ccccc1NC(=O)C1(N(C)C(=O)Cc2nc(N)n[nH]2)CCCCC1` gave CBX7 AlphaScr 0.86.
Screening CCOc1ccc2nc(N3CCCC(C(=O)NCCCN4CCN(CC)CC4)C3)sc2c1 (stereo unspecified) returned CBX7 AlphaScr 0.44*.
`NC(=O)c1cc2nc(-c3cccs3)cc(C(F)(F)F)n2n1` gave CBX7 AlphaScr 0.97.
`CCN(c1cccc(C)c1)S(=O)(=O)c1ccc2[nH]cc(C(=O)NCCc3ccccc3)c(=O)c2c1` gave CBX7 AlphaScr 0.96.
CCCCn1cnc2cc(NCc3cccc(OC)c3OC)ccc21 was read as CBX7 AlphaScr 0.54.
For COc1cc(OC)cc(-c2nnc(NC(=O)c3ccc(S(=O)(=O)N(C)C)cc3)o2)c1 the results were CBX7 AlphaScr 0.73.
Screening COc1ccc(-c2nc(-c3ccccc3)c(-c3ccc(F)cc3)[nH]2)cc1 returned CBX7 AlphaScr 0.85.
`CCCN(CCC)S(=O)(=O)c1ccc(C(=O)Nc2nc(-c3ccncc3)cs2)cc1` gave CBX7 AlphaScr 0.97.
`CCc1ccc(N(C)S(=O)(=O)c2ccc3[nH]cc(C(=O)N4CCOCC4)c(=O)c3c2)cc1` gave CBX7 AlphaScr 0.82.
`Cc1ccc(NCC(O)Cn2c3c(c4cc(C)ccc42)CCCC3)c(C)c1` (stereo unspecified) gave CBX7 AlphaScr 0.47*.
`Cc1cccc(Nc2nc(-c3ccc(Cl)cc3)cs2)c1` gave CBX7 AlphaScr 0.76.
Screening Brc1cccc(-c2nc(-c3ccccc3)c(-c3ccc(Oc4ccccc4)cc3)[nH]2)c1 returned CBX7 AlphaScr 0.79.
Screening COc1ccc(-c2nc(SCC(=O)NC3CCCC3)c(-c3ccc(C)cc3)[nH]2)cc1OC returned CBX7 AlphaScr 0.99.
For CCC(=C(c1ccc(OC)cc1)c1ccc(OC)cc1)c1cn(CC(O)CN2CCN(C)CC2)c2ccccc12 (stereo unspecified) the results were CBX7 AlphaScr 0.35*.
For Cn1cc(CCC(=O)NCCc2ccccc2)c2ccccc21 the results were CBX7 AlphaScr 1.
`Cc1ccc(N2C(=O)CC(N3CCN(c4ccc(Cl)cc4)CC3)C2=O)c(C)c1` (stereo unspecified) gave CBX7 AlphaScr 0.88.
`CC1CCN(Cc2nc(-c3ccccc3)no2)CC1` gave CBX7 AlphaScr 0.91.
`CCOc1ccc2nc(N3CCC(C(=O)N4CCN(C)CC4)CC3)sc2c1` gave CBX7 AlphaScr 1.
`Cc1ccc(-c2nnc(Nc3cccc(Br)c3)c3ccccc23)cc1S(=O)(=O)NCCO` gave CBX7 AlphaScr 0.72.
`Cc1ccc(Nc2c(-c3ccc(C)cc3)nc3ccccn23)cc1` gave CBX7 AlphaScr 1.3.
For COc1ccc(Cl)cc1NC(=O)c1c(NCc2ccncc2)sc2c1CCC2 the results were CBX7 AlphaScr 0.94.
For COc1ccc(-c2csc(Nc3ccc(Oc4ccccc4)cc3)n2)cc1Br the results were CBX7 AlphaScr 0.42*!.
Cc1c(C(=O)NCc2ccccc2)oc2ccc(S(=O)(=O)N(C)C3CCCCC3)cc12 was read as CBX7 AlphaScr 0.96.
Cc1ccc(-c2csc(NC(=O)c3ccc(S(=O)(=O)N(C)c4ccccc4)cc3)n2)cc1 was read as CBX7 AlphaScr 1.
`O=C(Nc1nc(-c2ccccn2)cs1)c1ccc(S(=O)(=O)N2CCOCC2)cc1` gave CBX7 AlphaScr 0*.
`Cc1cc(C)cc(C(=O)N2CC(=O)Nc3ccc(Br)cc3C2c2ccc(F)cc2)c1` (stereo unspecified) gave CBX7 AlphaScr 0.85.
Screening Cc1cc(C)c(OCC(=O)Nc2cc(-c3nc4ncccc4o3)ccc2C)c(Br)c1 returned CBX7 AlphaScr 1.1.
`CC(NS(=O)(=O)c1ccc(F)cc1)C(c1cccs1)N1CCN(C)CC1` (stereo unspecified) gave CBX7 AlphaScr 1.
Screening O=C(Nc1ccccc1C(F)(F)F)c1cc(-c2ccc(F)cc2)on1 returned CBX7 AlphaScr 1.1.
For COc1cc2c(cc1OC)C(C(=O)N1CCC(N3CCCCC3)CC1)C1c3ccccc3CCN1C2=O (stereo unspecified) the results were CBX7 AlphaScr 0.95.
For Cc1nc(Nc2ccccc2F)c2c(C)c(C)sc2n1 the results were CBX7 AlphaScr 0.47*.
Screening CCOc1ccc(NC(=O)N(Cc2ccc(C)cc2)Cc2cccnc2)cc1 returned CBX7 AlphaScr 0.84.
Screening CN(CCc1ccccn1)C(=O)c1nn2c(C(F)(F)F)cc(-c3cccs3)nc2c1Cl returned CBX7 AlphaScr 1.1.
`Cc1oc(-c2ccc(Cl)cc2)nc1C(=O)NCCCOC(C)C` gave CBX7 AlphaScr 1.
`O=C(CCn1nc(-c2ccc(Cl)cc2)ccc1=O)NC1CC1` gave CBX7 AlphaScr 0.94.
`O=C(C1CCCN(c2nnc(-n3cccc3)s2)C1)N1CCOCC1` (stereo unspecified) gave CBX7 AlphaScr 0.96.
For Cc1ccc(OCc2nc(C#N)c(N3CCN(c4ccccc4)CC3)o2)cc1 the results were CBX7 AlphaScr 0.46*.
O=C(c1cc2c(s1)-c1ccccc1OC2)N1CCCN(Cc2ccccc2F)C1 was read as CBX7 AlphaScr 1.1.
For CCOc1ccc(NC(=O)c2ccc(OCC)c(Br)c2)cc1 the results were CBX7 AlphaScr 1.1.
For c1ccc(-c2csc(Nc3ccc4c(c3)OCO4)n2)cc1 the results were CBX7 AlphaScr 0.37*!.
For COc1ccc(-c2nc3sccn3c2Nc2ccc3c(c2)OCO3)cc1 the results were CBX7 AlphaScr 0.47*.
Screening CCN(c1ccc(C)c(C)c1)S(=O)(=O)c1ccc2c(c1)CCN2C(=O)C1CCC1 returned CBX7 AlphaScr 1.
CCCn1cnc2cc(NCc3ccc(OC)c(OC)c3)ccc21 was read as CBX7 AlphaScr 0.81.
CCc1ccccc1Nc1cc(C(=O)NCCN2CCOCC2)c2ccccc2n1 was read as CBX7 AlphaScr 1.
CCOC(=O)c1ccc(NC2c3ncccc3C(=O)N2Cc2ccc(F)cc2)cc1 (stereo unspecified) was read as CBX7 AlphaScr 0.45*.
For Cc1cc(NS(=O)(=O)c2ccc(N3CCCC3=O)cc2)no1 the results were CBX7 AlphaScr 1.2.
For COc1ccc(NC(=O)C(=O)NCc2ccccn2)cc1OC the results were CBX7 AlphaScr 0.94.

Screening results from PubChem.
